GLS inhibitor = qHTS for Inhibitors of Glutaminase (GLS); Potency, µM (series often up to 45.5 µM), usual class: inhibitors; Glutaminase kidney isoform, mitochondrial (Homo sapiens), O94925; 410,000 tested, 0.21% active; AID 624170, 2012; GLS enzymatic activity, qHTS titration
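hKGA in 45 mM KH2PO4 (pH 8.2), 0.02% Tween-20 with compound, then 1mM L-Glutamine (stock as added) plus glutamate oxidase/HRP/Amplex red coupling mix. Fluorescence read initially and after 30 min at RT; signal change reflects glutamate formation.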
JMJD2A Tudor inh = qHTS Assay for Inhibitors of JMJD2A-Tudor Domain. Lysine-specific demethylase 4A (Homo sapiens), O75164. AlphaScreen JMJD2A-Tudor / H3K4me3 peptide binding. Potency, µM (top dose mostly 114 µM), most hits filed as inhibitors. 390,000 tested, 4.4% active. AID 504339, 2011; further: nearly all actives have a fitted effect of over 50% in size
BAZ2B inh = qHTS Assay for Inhibitors of BAZ2B; AlphaScreen BAZ2B-H3K14Ac peptide displacement; Potency, µM (series often up to 114 µM), usual class: inhibitors; 360,000 tested, 4.4% active; AID 504333, 2011; further: nearly all actives have a fitted effect of over 60% in size
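Protein-peptide AlphaScreen: BAZ2B 50 nM, b-H3K14Ac 50 nM, 1x PBS pH 7.4 + 0.01% Tween-20. Preincubation 30 min RT; cpd 30 min RT (top 110 uM); beads 20 min RT, light-protected.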
G9a block = qHTS Assay for Inhibitors of Histone Lysine Methyltransferase G9a | Potency, µM (top dose mostly 102 µM), most hits filed as inhibitors | Histone-lysine N-methyltransferase EHMT2 (Homo sapiens), Q96KQ7 | 350,000 tested, 8.8% active | G9a H3K9 monomethylation, AlphaScreen, 2 h; further: nearly all actives have a fitted effect of over 75% in size
Target sequence (Q96KQ7 913-1193 limits assumed): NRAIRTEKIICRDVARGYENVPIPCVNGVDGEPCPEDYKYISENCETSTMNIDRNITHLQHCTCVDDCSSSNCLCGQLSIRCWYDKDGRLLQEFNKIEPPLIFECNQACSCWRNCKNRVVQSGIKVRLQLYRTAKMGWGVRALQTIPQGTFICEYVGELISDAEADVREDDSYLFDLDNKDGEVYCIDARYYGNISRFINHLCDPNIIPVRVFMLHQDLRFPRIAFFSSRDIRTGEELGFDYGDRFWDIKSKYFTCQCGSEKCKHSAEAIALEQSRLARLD
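AlphaScreen detection with an anti-monomethyl H3K9 antibody quantified product after a 2 h room-temperature reaction containing 500 nM biotinylated H3K9 peptide, 20 µM SAM and 20 nM enzyme, which had been preincubated 15 min with compound.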
HP1b chromo inh = HTS for Inhibitors of HP1-beta Chromodomain Interactions with Methylated Histone Tails; Chromobox protein homolog 1 (Homo sapiens), P83916; AlphaScreen HP1-beta / biotin-H3K9me3 peptide binding; Potency, µM (highest dose often 114 µM), hits mostly inhibitors; 390,000 tested, 0.56% active; AID 540317, 2011; further: nearly all actives have a fitted effect of over 70% in size
Target sequence (P83916 whole entry, looked up): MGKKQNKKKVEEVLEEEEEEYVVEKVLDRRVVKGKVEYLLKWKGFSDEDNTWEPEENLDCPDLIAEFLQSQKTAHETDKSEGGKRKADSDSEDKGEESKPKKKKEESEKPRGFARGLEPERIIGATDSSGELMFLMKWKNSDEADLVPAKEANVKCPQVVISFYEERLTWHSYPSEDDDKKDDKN
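AlphaScreen: HP1-beta (50 nM) preformed 30 min with biotin-H3(1-18)K9me3 peptide (50 nM) in PBS pH 7.4, 0.01% Tween-20. Compound added for 30 min at RT, then streptavidin donor/nickel chelate acceptor beads (10 ug/mL) for 30 min.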
Of the large screens only hits and unclear results are named; the others gave an inactive call; ! = not active in a repeat. Sampled rows, rich in hits. Any-hit rate of the full collection: about 10%. The call rests on the fitted dose curve; in most records, active means well fitted curve in the direction sought with a large enough effect; inconclusive means small, poorly fitted or top-dose-only effect, or another doubt; inactive means no such curve, though single readings can be large; an effect the other way counts as inactive or inconclusive.

COc1cc(/C=C/C(=O)OC2CC3CCC2(C)C3(C)C)ccc1O (centres undefined)	none
O=C(NNc1ccccc1)/C(=C\c1cccnc1)NC(=O)c1ccccc1	G9a block 4µM
COCCn1c(NC(=S)NC(=O)C2CC2)cc(=O)[nH]c1=O	JMJD2A Tudor inh 1µM, BAZ2B inh inconclusive, G9a block inconclusive
COc1ccc(-c2cn3cc(C)ccc3n2)cc1F	JMJD2A Tudor inh 20µM, BAZ2B inh inconclusive
CCn1c(-c2cccn(Cc3ccccc3)c2=O)n[nH]c1=S	JMJD2A Tudor inh inconclusive, G9a block 32µM
Cc1occc1C(=O)/C(C#N)=C/c1ccc(O)c(Br)c1	G9a block 50µM
c1ccc(OCc2nnc3n2N=C(c2ccccc2)CS3)cc1	G9a block 7.94µM, HP1b chromo inh inconclusive (no result: BAZ2B inh)
CC(/C=C1\SC(=S)N(NS(=O)(=O)c2ccccc2)C1=O)=C\c1ccccc1	JMJD2A Tudor inh inconclusive, BAZ2B inh 45µM, G9a block 16µM
CSC1=NCCN1C(=O)c1c(F)cccc1Cl	G9a block 50.1µM
Cc1cc(NS(=O)(=O)c2ccc(NC(=O)COc3c(C)cc(Br)cc3C)cc2)no1	GLS inhibitor 7.9µM, G9a block 56µM!
CCC(C)(C)n1nnnc1C(c1cc2cc3c(cc2[nH]c1=O)OCO3)N1CCN(C)CC1 (centres undefined)	none
Cc1ccccc1OCc1nnc(SCC(=O)O)n1-c1ccccc1	none
Cc1cccc(-n2c(=O)c3ccccc3n3c(=S)[nH]nc23)c1C	JMJD2A Tudor inh 25µM, G9a block 1.1µM
COc1ccc(-c2sc(Nc3ccccc3)n[n+]2C)c(C)c1C	none (no result: G9a block)
COC(=O)c1ccc(N2NC(=O)/C(=C/c3ccc(OC)c(OC)c3)C2=O)cc1	G9a block inconclusive
O=C(C1CCC(CNS(=O)(=O)c2ccc(Br)s2)CC1)N1CCN(c2ccccc2Cl)CC1 (centres undefined)	none
COc1ccc(-c2c(NC(=O)c3ccco3)oc3ccccc3c2=O)cc1	G9a block inconclusive
CC(=O)N1c2ccc(S(=O)(=O)N3CCCC(C(=O)N4CCC(C)CC4)C3)cc2CC1C (centres undefined)	none
Cc1ccc2nc(/C(C#N)=C/c3ccc(O)c(O)c3)[nH]c2c1	GLS inhibitor inconclusive, JMJD2A Tudor inh 16µM, BAZ2B inh 7.9µM, G9a block 8.9µM, HP1b chromo inh inconclusive
CCOC(=O)CNC(=O)CSc1nnc(-c2ccco2)n1Cc1ccco1	JMJD2A Tudor inh 28µM, G9a block 28µM
CCOCCCNCc1ccc(Cl)cc1	JMJD2A Tudor inh 1.12µM, BAZ2B inh 70.8µM, G9a block 11.2µM, HP1b chromo inh inconclusive
O=C(Nc1ccon1)C(Sc1ccccc1)c1ccccc1 (centres undefined)	none
CC(=O)Nc1ccc(S(=O)(=O)Nc2cc([N+](=O)[O-])ccc2C)cc1	JMJD2A Tudor inh 10µM, G9a block inconclusive, HP1b chromo inh inconclusive
Cc1nc2ccc(N=NN(C)C)cc2[nH]1	HP1b chromo inh 16µM (no result: G9a block)
C=CCn1c(CCC(O)CCCCC)n[nH]c1=S (centres undefined)	JMJD2A Tudor inh 17.8µM, G9a block 7.08µM
CCCCC(=O)Nc1cccc(-c2nnc(-c3ccccc3)o2)c1	none
Cc1sc2ncnc(SCC(=O)NC(=O)c3cccn3C)c2c1C	G9a block 32µM
Oc1ccc(/C=N/N2CCN(C3c4ccccc4-c4ccccc43)CC2)cc1	GLS inhibitor inconclusive
CC[C@]1(c2ccccc2)C(=O)N(C(=O)OC)N1C(=O)OC	none (no result: G9a block)
C=CCNC(=O)c1ccncc1	none
Cc1ccc2oc(=O)c(/C=C(\O)C(C)(C)C)nc2c1	BAZ2B inh inconclusive, G9a block inconclusive
CCN(CC)CCCNC(=O)c1cc(-c2ccc(Cl)c(Cl)c2)on1	none
O=c1c(Cc2ccc(Cl)cc2)c(O)ccn1Cc1cccs1	none
CCn1c(SCc2nc3ccccc3c(=O)[nH]2)nc2ccccc21	JMJD2A Tudor inh inconclusive, G9a block inconclusive
Cc1ccc(NC(=O)CNCCCN2CCOCC2)cc1S(=O)(=O)N1CCCCC1	JMJD2A Tudor inh 18µM, BAZ2B inh 50µM, G9a block 14µM, HP1b chromo inh inconclusive
CCCNC(=S)N1CCC(NC(=O)c2cccc(C)c2)CC1	none (no result: G9a block)
O=c1[nH][nH]c2c(N=Cc3ccccc3O)ccc(F)c12	GLS inhibitor 11µM, JMJD2A Tudor inh inconclusive, BAZ2B inh 10µM, G9a block 8.9µM, HP1b chromo inh 11µM
CCOC(=O)c1c2c3c(cccc3n(C)c1=O)C(=O)c1ccccc1-2	JMJD2A Tudor inh inconclusive, BAZ2B inh inconclusive
O=C(Nc1ccc(N2CCN(C(=O)c3ccc(Cl)cc3)CC2)cc1)c1ccc2c(c1)OCCO2	G9a block 79.4µM
Cc1ccc(N2C(=O)c3ccccc3C2=O)cc1	none (no result: G9a block)
CN(C(=O)CN1C(=O)/C(=C/c2ccccc2Cl)SC1=S)C1CCS(=O)(=O)C1 (centres undefined)	JMJD2A Tudor inh inconclusive
CCC1(c2ccccc2)NC(=O)N(CC(=O)Nc2cc(S(=O)(=O)N3CCOCC3)ccc2OC(C)C)C1=O (centres undefined)	G9a block inconclusive
Clc1ccccc1OCCn1ccnc1	JMJD2A Tudor inh 4.5µM, BAZ2B inh 79µM, G9a block 10µM, HP1b chromo inh 45µM
Fc1ccc(Nc2c(-c3ccco3)nc3ccccn23)cc1	JMJD2A Tudor inh inconclusive, BAZ2B inh 44.7µM, G9a block inconclusive
N#Cc1ccc(N=c2ssnc2Cl)cc1	GLS inhibitor inconclusive, JMJD2A Tudor inh 22µM, BAZ2B inh 35µM, G9a block inconclusive, HP1b chromo inh 7.1µM
COc1ccc(CCNC(=O)C2CCCN2C(=O)Nc2cccc(OC)c2)cc1 (centres undefined)	BAZ2B inh inconclusive (no result: G9a block)
CNCCOc1nc(N2CCOCC2)nc(C)c1[N+](=O)[O-]	none
O=C(O)CCn1nnc(-c2cccs2)n1	BAZ2B inh 79µM, G9a block inconclusive
C=CCn1c(SCC(=O)Nc2nnc(C)s2)nnc1-c1cccnc1	JMJD2A Tudor inh 56µM
COc1cc2[nH]c(=S)n(CCCN3CCOCC3)c(=O)c2cc1OC	JMJD2A Tudor inh 25µM, G9a block inconclusive
COC(=O)c1ccccc1NC(=S)N(Cc1ccc2c(c1)OCO2)Cc1cc2ccc(OC)cc2[nH]c1=O	BAZ2B inh inconclusive, G9a block 0.28µM
CN1/C(=C\C=Nc2ccc3ccccc3c2)C(C)(C)c2ccccc21	G9a block 1.78µM (no result: GLS inhibitor, JMJD2A Tudor inh, HP1b chromo inh)
COc1cc(CNCc2ccccn2)ccc1OCc1ccc(Cl)cc1	JMJD2A Tudor inh 25µM, BAZ2B inh inconclusive
C[C@@H](NC(=O)[C@@H]1Cc2ccccc2CN1C(=O)OC(C)(C)C)C(=O)NC1CCCCC1	G9a block 79.4µM
Nc1c(Cl)ncnc1N/N=C/c1ccncc1	G9a block 45µM

Screening data from PubChem.
